# Compound activity as filed in PubChem BioAssay.
# In the library only some 31% were active in any assay of this set; here they are far more common.
# CYP2C19 inhib: inhibitors of human CYP2C19; CYP2C19 Supersomes, luciferin-H EGE luminescence, 30 min; actives 21% (n = 96,000); P33261; inhibition, % at 5 µM; AID 778;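 active = CYP2C19 inhibition above a set limit at 5 µM in the primary screen, cut at about 50% in these data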;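 note: plate controls were negative control wells for no effect and 2.5 mM tranylcypromine positive control for full effect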
# CYP2C9 inhib: human CYP2C9 inhibition; CYP2C9 Supersomes, luciferin-H conversion, luminescence; inhibition, % at 5 µM; actives 20% (n = 96,000);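 active = blocking of liver enzyme CYP2C9 beyond about 50% at 5 µM, limit read from the data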
# Target sequence (P11712 whole entry, looked up): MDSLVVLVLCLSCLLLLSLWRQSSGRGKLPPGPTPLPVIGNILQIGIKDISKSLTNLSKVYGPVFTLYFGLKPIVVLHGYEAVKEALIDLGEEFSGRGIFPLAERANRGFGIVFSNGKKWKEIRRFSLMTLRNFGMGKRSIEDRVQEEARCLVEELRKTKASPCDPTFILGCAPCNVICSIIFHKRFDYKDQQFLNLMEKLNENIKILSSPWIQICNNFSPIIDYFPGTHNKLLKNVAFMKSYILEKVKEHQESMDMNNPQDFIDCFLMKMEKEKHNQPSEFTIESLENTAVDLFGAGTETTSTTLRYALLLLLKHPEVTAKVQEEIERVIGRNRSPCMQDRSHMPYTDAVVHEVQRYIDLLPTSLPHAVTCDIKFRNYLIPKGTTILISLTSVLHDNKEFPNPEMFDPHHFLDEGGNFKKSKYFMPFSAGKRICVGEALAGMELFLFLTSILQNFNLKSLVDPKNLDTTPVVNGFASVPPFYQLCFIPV
# CYP2C9 act: CYP2C9 (human) activation; P11712; recombinant CYP2C9, luciferin-H conversion, luminescence; stronger effect = higher value; factor 1 = untreated enzyme, 0 = blocked; activation factor at 5 µM; actives 1.4% (n = 96,000); AID 1024;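 active = activation factor of 2 or more for CYP2C9 at a 5 µM dose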;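 note: 0 = sulfaphenazole-blocked wells and 1 = vehicle-only wells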
# CYP2C19 activ: increases human CYP2C19 enzyme activity | 96,000 tested, under 10 active | AID 1025 | activation factor at 5 µM | P33261 | recombinant CYP2C19, luciferin-H EGE luminescence; stronger effect = higher value; 0 = fully inhibited enzyme, 1 = untreated enzyme;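 active = activation factor of at least 2 at 5 µM in the primary screen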;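 note: 0 = wells with 2.5 mM tranylcypromine and 1 = vehicle-only wells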
# PLAP act: activates human placental alkaline phosphatase. P05187. activation fold at 20 µM. purified PLAP enzyme, luminescent substrate read-out; stronger effect = higher value. actives 1.2% (n = 96,000); in the data active = activation fold above about 2
# The depositor's hits bear a star; · = no result given.
SMILES,CYP2C19 inhib,CYP2C9 inhib,CYP2C9 act,CYP2C19 activ,PLAP act
O=C(NCCCN1CCOCC1)c1ccc(Cl)s1,20,-19,1.2,0.8,0.8
Cc1nc2c(c(=O)n1CCC(C)C)c1nc3ccccc3nc1n2Cc1ccc2c(c1)OCO2,22,58*,0.4,0.8,1.3
CCC(CC)C1C(C#N)=C(N)Oc2cc(C)oc(=O)c21 (stereo not given),96*,72*,0.3,0,1
Nc1nc(CN2CCN(c3ccccc3F)CC2)nc(Nc2ccccc2)n1,42,77*,0.2,0.6,1.5
CCc1nc(NCC2CCCO2)c2oc3ccccc3c2n1 (stereo not given),48,46,0.5,0.5,1.6
O=C(Nc1ccc(Nc2ccccc2)cc1)C1CC1,59*,50*,0.5,0.4,0.9
CC(CCc1ccccc1)NC(=O)C(Cc1ccccc1)NS(=O)(=O)c1cccs1 (stereo not given),76*,79*,0.2,0.2,0.7
Cc1cccc(N(C(=O)Cn2nnc3ccccc32)C(C(=O)NC(C)(C)C)c2ccsc2)c1C (stereo not given),9,-2,1,0.9,0.9
Cn1c(=O)[nH]c2sc3c(c2c1=O)CC(C)(C)OC3,-8,-5,1.1,1.1,0.9
O=C(NCc1ccco1)c1cccc(NC(=O)c2ccco2)c1,30,82*,0.2,0.7,1.6
COc1ccc(C(=O)NCc2cccnc2)cc1Br,28,72*,0.3,0.7,1.1
CCOC(=O)C(C)c1n[nH]c(=O)c2ccccc12 (stereo not given),4,3,1,1,0.8
O=C(c1cccnc1)N1CCN(S(=O)(=O)c2ccc3ccccc3c2)CC1,33,36,0.6,0.7,1
Cc1cccc(C(=O)N/N=C/c2ccncc2)c1,64*,39,0.6,0.4,1.1
NS(=O)(=O)c1ccc(CCNc2ncnc3c2c(-c2ccccc2)cn3-c2ccc(F)cc2)cc1,23,57*,0.4,0.8,1.3
O=C(O)c1cc2nc(C3CC3)cc(C(F)(F)F)n2n1,-9,-13,1.1,1.1,1.3
COc1ccc(OC)c(N(CC(=O)N2CCC(C)CC2)S(=O)(=O)c2ccccc2)c1,34,52*,0.5,0.7,1.3
CCCCNC(=S)NNC(=O)c1sccc1C,88*,12,0.9,0.1,1.5
CCOC(=O)C1CCCN(C(=O)/C=C/c2cccc([N+](=O)[O-])c2)C1 (stereo not given),11,-2,1,0.9,1.1
Cc1ccc(N(CC(=O)NCc2ccc3c(c2)OCO3)S(C)(=O)=O)cc1,55*,45,0.5,0.4,1.1
CN(/N=C/c1ccncc1)c1cnn(-c2ccc(F)c(Cl)c2)c(=O)c1Cl,91*,93*,0.1,0.1,1
CCCN(CCC)CCNC(=O)C1c2ccccc2C(=O)N(CCOC)C1c1ccc(F)cc1 (stereo not given),1,-33,1.3,1,1.9
CCn1nnnc1SCC(=O)NCc1cccs1,10,-5,1,0.9,1
COc1cccc(C2=CC(c3cc(OC)ccc3OC)n3nnnc3N2)c1 (stereo not given),35,68*,0.3,0.6,0.9
O=C(CN1C(=O)COc2ccc(Cl)cc21)Nc1ccc2c(c1)OCCO2,22,32,0.7,0.8,0.9
SMILES,CYP2C19 inhib,CYP2C9 inhib,CYP2C9 act,CYP2C19 activ,PLAP act
Cc1nn(Cc2c(F)c(F)c(F)c(F)c2F)c(C)c1NC(=O)c1ccc(COc2ccc(F)cc2)o1,40,17,0.8,0.6,1
O=C(NCn1ccc(=O)[nH]c1=S)c1ccccc1,5,-1,1,1,0.9
CCNc1oc(COc2cccc(C)c2)nc1C#N,98*,51*,0.5,0,0.9
COC(=O)c1ccc(/C=C(\C#N)c2nc3ccccc3s2)cc1,20,25,0.8,0.8,1
CCOC(=O)c1ccc(N2C(=O)CC(N3CCOCC3)C2=O)cc1 (stereo not given),-4,8,0.9,1,1.1
Cn1nc(-c2ccc(Cl)cc2)c2cc(C(=O)NCCN3CCOCC3)sc21,49,70*,0.3,0.5,1.6
C(=N\n1cnnc1)/c1cn(Cc2ccccc2)c2ccccc12,85*,66*,0.3,0.2,0.9
CCN1C(=O)C(CC(=O)Nc2ccc(OC)cc2)N(Cc2cccnc2)C1=S (stereo not given),65*,3,1,0.4,1
CCN(CC)C(=O)CSc1nc(O)c(Cc2ccccc2)c(=O)n1-c1ccccc1,-2,-4,1,1,1.1
O=C(CCCn1c(=S)[nH]c2ccccc2c1=O)NCc1ccco1,7,-11,1.1,0.9,1.1
CCOc1cccc(OCCCCn2ccnc2)c1,99*,89*,0.1,0,0.9
